# Where a name gives a salt, the structure may show the parent alone. Unmarked numbers belong to inactive results.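 How the source made its calls: active = AUC significantly below DMSO controls by Student t-fit with adjusted P under 0.01; inactive = not significantly reduced.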
# Tested on: Haemophilus parainfluenzae
# Test: growth AUC normalised to DMSO control (fraction of control); higher = less growth inhibition, active = hit call of the paper
# Details: 20 µM
# Outline: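 For the AUC endpoint, growth curves were integrated by the trapezoidal rule up to the exponential-to-stationary transition and normalised to DMSO controls on the same plate. The curves came from OD578 readings taken hourly for 24 h, in three biological replicates. Pathogens had been passaged anaerobically twice and inoculated at an OD578 of 0.01 into pre-reduced mGAM plates carrying 20 μM compound and 1% DMSO, sealed with breathable membranes. Medium for Haemophilus parainfluenzae also contained hemin and NAD.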
row,SMILES,growth AUC normalised to DMSO control
1,CCC1NC(=O)c2cc(S(N)(=O)=O)c(Cl)cc2N1 (centres undefined) [Quinethazone],1.16
2,C[C@]12CC[C@@H]3c4ccc(O)cc4CC[C@H]3[C@@H]1CCC2=O [Estrone],0.966
3,Cc1c(C)c2c(c(C)c1O)CCC(C)(COc1ccc(CC3SC(=O)NC3=O)cc1)O2 (centres undefined) [Troglitazone],0.984
4,COc1cc2ncnc(Nc3ccc(F)c(Cl)c3)c2cc1OCCCN1CCOCC1 [Gefitinib],0.971
5,CCN1CCN(C(=O)N[C@@H](C(=O)N[C@@H]2C(=O)N3[C@@H]2SC(C)(C)[C@@H]3C(=O)O)c2ccccc2)C(=O)C1=O [Piperacillin sodium salt],0.0495 (active)
6,CC1(C)S[C@@H]2[C@H](NC(=O)[C@H](NC(=O)N3CCNC3=O)c3ccccc3)C(=O)N2[C@H]1C(=O)O [Azlocillin sodium salt],0.0396 (active)
7,NC[C@H]1O[C@H](O[C@H]2[C@H](O[C@@H]3O[C@H](CO)[C@@H](O)[C@H]3O)[C@@H](O)[C@H](N)C[C@@H]2N)[C@H](N)[C@@H](O)[C@@H]1O [Ribostamycin sulfate salt],0.812 (active)
8,CCOc1ccc(Cc2nccc3cc(OCC)c(OCC)cc23)cc1OCC [Ethaverine hydrochloride],1.02
9,Cc1cccc(C)c1NC(=O)C1CCCCN1C (centres undefined) [Mepivacaine hydrochloride],1.07
10,CC1=C(/C=C/C(C)=C/C=C/C(C)=C/C(=O)O)C(C)(C)CCC1 [Retinoic acid],0.995
11,CC(C)n1c(/C=C/C(O)CC(O)CC(=O)O)c(-c2ccc(F)cc2)c2ccccc21 (centres undefined) [Fluvastatin sodium salt],1
12,CC(Oc1c(Cl)cccc1Cl)C1=NCCN1 (centres undefined) [Lofexidine],0.993
13,CN1CCCC(CC2c3ccccc3Sc3ccccc32)C1 (centres undefined) [Metixene hydrochloride],0.999
14,C=C(CC)C(=O)c1ccc(OCC(=O)O)c(Cl)c1Cl [Ethacrynic acid],1.02
15,CCN(Cc1ccncc1)C(=O)C(CO)c1ccccc1 (centres undefined) [Tropicamide],0.816
16,C#C[C@]1(O)CC[C@H]2[C@@H]3CCC4=CC(=O)CC[C@@H]4[C@H]3CC[C@@]21C [Norethindrone],0.989
17,CCCc1nn(C)c2c(=O)[nH]c(-c3cc(S(=O)(=O)N4CCN(C)CC4)ccc3OCC)nc12 [Sildenafil],1.1
18,CC(=O)OCC(CCn1cnc2cnc(N)nc21)COC(C)=O [Famciclovir],1.02
19,CC(=O)N[C@@H](CC(C)C)C(=O)O [N-Acetyl-L-leucine],1.02
20,CCN(CC)C(C)CN1c2ccccc2Sc2ccccc21 (centres undefined) [Ethopropazine hydrochloride],0.963

row,SMILES,growth AUC normalised to DMSO control
1,CN(C(=O)CN(CCO)CC(=O)N(C)C(C)(C)Cc1ccccc1)C(C)(C)Cc1ccccc1 [Oxethazaine],0.737
2,NC(=O)c1cccnc1 [Nicotinamide],1.04
3,O=C(O)CCC(=O)Nc1ccc(S(=O)(=O)Nc2nccs2)cc1 [Succinylsulfathiazole],1.01
4,Oc1c(Cl)cc(Cl)c2cccnc12 [Chloroxine],0.114 (active)
5,Cc1ccc2c(c1)c1c3n2CCNC3CCC1 (centres undefined) [Pirlindole mesylate],0.995
6,Clc1ccc2nsnc2c1NC1=NCCN1 [Tizanidine hydrochloride],0.965
7,O=c1[nH]cc(F)c(=O)[nH]1 [5-fluorouracil],0.654 (active)
8,C[C@@H](O[C@H]1OCCN(Cc2n[nH]c(=O)[nH]2)[C@H]1c1ccc(F)cc1)c1cc(C(F)(F)F)cc(C(F)(F)F)c1 [Aprepitant],0.941
9,O=C(NC(Cc1cc(=O)[nH]c2ccccc12)C(=O)O)c1ccc(Cl)cc1 (centres undefined) [Rebamipide],1.01
10,NCCCC(O)(P(=O)(O)O)P(=O)(O)O [Alendronate sodium],1.05
11,C[N+]1(CCCCC[N+]2(C)CCCC2)CCCC1 [Pentolinium bitartrate],0.96
12,Cc1cc(-n2c(=O)[nH]c(=O)n(C)c2=O)ccc1Oc1ccc(SC(F)(F)F)cc1 [Toltrazuril],0.954
13,CCN[C@H]1C[C@H](C)S(=O)(=O)c2sc(S(N)(=O)=O)cc21 [Dorzolamide hydrochloride],1.03
14,Cc1ccccc1C(OCCN(C)C)c1ccccc1 (centres undefined) [Orphenadrine hydrochloride],0.954
15,C[C@H]1O[C@H](O[C@H]2[C@H](O)[C@@H](O)[C@@H](O[C@@H]([C@H](O)[C@@H](O)C=O)[C@H](O)CO)O[C@@H]2CO)[C@H](O)[C@@H](O)[C@@H]1N[C@H]1C=C(CO)[C@@H](O)[C@H](O)[C@H]1O [Acarbose],1.02
16,NC[C@H]1CC[C@H](C(=O)O)CC1 [Tranexamic acid],1.04
17,CN(C)CCC=C1c2ccccc2C=Cc2ccccc21 [Cyclobenzaprine hydrochloride],0.893
18,OC(CCN1CCCC1)(c1ccccc1)C1CCCCC1 (centres undefined) [Procyclidine hydrochloride],0.962
19,NC12CC3CC(CC(C3)C1)C2 [Adamantamine fumarate],1.05

# — the supplement of paper PMC12350171
